Screens (PubChem)
Hits are enriched below; roughly 2.9% of the tested compounds scored in any of these assays.
GLP1R ag – GLP-1 receptor (human) agonism; AID 624172; 380,000 tested, 0.007% active; Potency, µM (series often up to 45.6 µM), usual class: activators; P43220; HEK293 GLP-1R CRE-luciferase, luminescence, 4-6 h; cells express a hypersensitive GLP-1R form
Target sequence (P43220 whole entry, looked up): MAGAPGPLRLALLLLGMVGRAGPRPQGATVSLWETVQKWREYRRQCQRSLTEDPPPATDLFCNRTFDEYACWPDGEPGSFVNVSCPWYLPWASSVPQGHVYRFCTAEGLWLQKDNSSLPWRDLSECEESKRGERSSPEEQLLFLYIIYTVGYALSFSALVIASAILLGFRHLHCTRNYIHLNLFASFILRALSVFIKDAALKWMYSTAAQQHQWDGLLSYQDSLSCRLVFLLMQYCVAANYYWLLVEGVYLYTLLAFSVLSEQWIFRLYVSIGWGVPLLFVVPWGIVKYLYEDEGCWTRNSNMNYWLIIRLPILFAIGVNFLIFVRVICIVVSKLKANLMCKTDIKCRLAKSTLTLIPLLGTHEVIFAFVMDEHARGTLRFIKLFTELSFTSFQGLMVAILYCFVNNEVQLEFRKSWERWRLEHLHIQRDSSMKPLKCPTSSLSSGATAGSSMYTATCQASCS
p53 reactivator – re-activators of mutant p53; H1299 p53-A138V BP100-luciferase reporter, luminescence, 24 h; Potency, µM (doses to about 92.2 µM), most hits filed as activators; 320,000 tested, 0.063% active; AID 504706; note: nearly all actives have a fitted effect of over 45% in size
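H1299 (p53-null), stable ts p53-A138V + BP100-Luc; 1000 cells/well, Opti-MEM/10% FBS; cpd 4 pt, 1:5; 24 h, 37 deg C, 5% CO2; detection reagent 10 min RT; luminescence.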
GLP1R inv ag – inverse agonists of human GLP-1 receptor; P43220; HEK293 GLP-1R CRE-luciferase, luminescence, 24 h; GLP-1R form is constitutively active; Potency, µM (doses to about 38.3 µM), actives largely listed as inhibitors; 410,000 tested, 1.6% active; note: nearly all actives have a fitted effect of over 55% in size
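HEK293 cells stably co-expressing constitutively active GLP-1R and a cAMP-responsive luciferase reporter were seeded in DMEM with 10% Nu serum, given compounds after 12 h, and incubated 24 h at 37 deg C. Luminescence was then read.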
ClpP mod – qHTS Assay for Activators of ClpP. ATP-dependent Clp protease proteolytic subunit (Bacillus subtilis (strain 168)), P80244. purified B. subtilis ClpP, FRET peptide cleavage, 20 min. Potency, µM (top dose mostly 57.5 µM). 340,000 tested, 1.9% active. AID 651965, 2013; active = well fitted falling curve with a large enough effect; inconclusive = small, poorly fitted or top-dose-only effect; inactive = no such curve, though single readings can be large or run the other way; note: the source files actives as falling curves though it sought activators and does not explain the sign; nearly all actives have a fitted effect of over 65% in size
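ClpP 10 microg/mL final, pH 8 Tris/KCl buffer with BSA, glycerol, Tween-20; compound pinned in; FRET-FV substrate; RT 20 min; Ex320/Em430; ΔFRET vs ADEP 5.8 microM, DMSO, no enzyme.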
LDHA inh – LDHA (human) enzyme inhibition | activity change, % (values are at about 110 or 230 µM) | P00338 | 480,000 tested, 0.15% active | purified LDHA, NADH/diaphorase-resazurin fluorescence; stronger effect = lower value; in the data active = activity change below about -30%; inconclusive = mostly about -25% to -30%
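Human LDH5 (2 nM) was incubated with 0.06 mM NADH and 0.2 mM pyruvate for 5 min at room temperature in Tris pH 7.4. Remaining NADH was coupled through diaphorase/resazurin, and resorufin fluorescence was read at 0 and 20 min.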
HEK293 tox – cytotoxicity counter-screen for GLP-1 receptor inverse agonists | 410,000 tested, 0.13% active | Potency, µM (series often up to 38.3 µM), most hits filed as inhibitors | HEK293 cAMP-luciferase reporter cells, luminescence, 24 h;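 note: loss of luciferase light is scored as toxicity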
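Seeding density was 200 cells/uL; after overnight-length (12 h) culture, 23 nL compounds went on for 24 h at 37 °C. Readout used a luciferase detection reagent, luminescence taken after 12 min at room temperature.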
Hits are given with their value; - = inactive; ? = inconclusive; . = no result shown. Unless noted, calls come from the whole dose curve; as a rule, active = well fitted curve in the direction sought with a large enough effect; inconclusive = small, poorly fitted or top-dose-only effect, or another doubt; inactive = no such curve, though single readings can be large; an effect the other way counts as inactive or inconclusive.

SMILES	GLP1R ag	p53 reactivator	GLP1R inv ag	ClpP mod	LDHA inh	HEK293 tox
S=C(NN=C(c1ccccc1)c1ccccn1)N(Cc1ccccn1)Cc1ccccn1	-	.	-	-	-	?
Cc1cc(C)c(S(=O)(=O)/N=C2/C=C(Sc3ncn[nH]3)C(=O)c3ccccc32)cc1C	-	-	10µM	-	-	?
CCC(C)NC(=O)c1ccc(CSCc2ccccc2Cl)o1 (centres undefined)	-	-	?	.	-	-
O=C(NCCc1ccc([N+](=O)[O-])cc1)c1ccccc1	-	-	-	-	-	-
Cc1nn(Cc2ccc(Cl)cc2)c2sc(C(=O)O)cc12	-	-	-	.	-	-
COC(=O)CN1C(=S)N(Cc2ccccc2)C(=O)C1CC(=O)Nc1ccc(OC)cc1 (centres undefined)	-	-	-	-	-	-
COc1ccc(Nc2oc(-c3cccs3)nc2C#N)cc1	-	-	-	14.1µM	-	-
C[C@@H]1CC=C[C@H]2[C@H]1C(=O)N(Cc1ccccc1)[C@H]2c1ccc2ccccc2c1	-	-	?	-	-	-
Nc1ccnn1Cc1cccnc1	-	-	-	-	-	-
O=c1cc(-c2ccccc2Cl)oc2c(NS(=O)(=O)c3cc(Cl)cc(Cl)c3O)ccc(O)c12	-	-	4µM	-	-	?
Cn1cccc1/C=N\NC(=O)C1COc2ccc(C(C)(C)C)cc2O1 (centres undefined)	-	-	10µM	-	-	-
CCCC(=O)Nc1ccc(-c2nc3cc(C)ccc3o2)cc1	-	?	?	40µM	-	-
Cc1ccc(C(=O)Nc2ccc3oc(-c4cc(Br)ccc4Cl)nc3c2)cc1	.	.	-	?	-	-
Cc1ccc(C(=O)C(c2ccccc2)N2Cc3ccccc3C2=N)cc1 (centres undefined)	-	-	?	3.2µM	-	-
COc1ccccc1C1C(C(=O)c2ccc(C)o2)=C(O)C(=O)N1c1cc(C)on1 (centres undefined)	-	-	-	.	-	-
COc1ccc(N2CCN(C(=O)c3ccc4c(c3)CCN4S(=O)(=O)c3ccccc3)CC2)cc1	-	-	?	-	-	-
CCOC(=O)c1sc2cccc(F)c2c1S(=O)(=O)Nc1ccccc1F	.	.	-	-	-	-
COc1ccc(N2CCN(S(=O)(=O)c3cn(C)c(=O)n(C)c3=O)CC2)cc1	-	-	-	-	-	-
CN(Cc1ccccc1)C(=O)c1oc(=O)c2ccccc2c1-c1ccccc1	-	-	?	-	-	-
CC1CCN(S(=O)(=O)c2ccc3c(c2)c(=O)c(C(=O)N2CCCCC2)cn3C)CC1	-	-	-	-	-	-
O=S(=O)(NC(=NCc1ccccc1)c1ccc(F)cc1)c1ccc(Cl)cc1	-	-	11µM	-	-	-
CCCCOc1ccc(-c2nnc(-c3ccncc3)o2)cc1	-	?	-	16µM	-	-
CCOc1ccc(NC(=O)CN(C)S(=O)(=O)c2ccc3[nH]c4c(c3c2)CCCC4)cc1	.	.	11µM	?	-	-
O=C(Nc1ccccc1N1CCCCC1)c1ncoc1-c1ccc(F)cc1	-	-	?	28µM	-	-
O=C(Nc1nc2nccc(-c3ccccc3)n2n1)c1ccc(F)cc1	-	-	-	28µM	-	-
SMILES	GLP1R ag	p53 reactivator	GLP1R inv ag	ClpP mod	LDHA inh	HEK293 tox
COC(=O)c1cc2c(ccn2-c2ccc(F)cc2)n1Cc1ccc(C#N)cc1	-	-	?	-	-	-
CCCCN(C)CCN1C(=O)C2C(C(=O)Nc3cccc(OC)c3)C3C=CC2(O3)C1C(=O)NC1CCCCC1C (centres undefined)	-	-	?	.	-	-
COc1ccc(OC)c(-c2cc(C(=O)Nc3c(C)nn(Cc4ccccc4Cl)c3C)no2)c1	-	-	?	35µM	-	-
CN(c1ccccc1)S(=O)(=O)c1cccc(NC(=O)CSc2ncc(C(F)(F)F)cc2Cl)c1	-	-	10µM	-	-	-
CN(C(=O)COC(=O)c1ccc2ccccc2n1)c1ccccc1	-	-	-	10µM	-	-
O=C(CN(Cc1ccccc1)S(=O)(=O)c1ccc2c(c1)OCCO2)Nc1ccc2c(c1)OCCO2	-	-	?	-	-	?
O=C(Nc1ccc2c(c1)OCO2)c1cc(C2CCCCN2C(=O)CCCc2ccccc2)on1 (centres undefined)	-	.	8.9µM	-	-	-
COc1cc(OC)cc(C(=O)N2CCN(C3CCN(Cc4ccccc4)CC3)CC2)c1	-	-	-	-	-31	-
Cc1nc2ccccc2c(=O)n1/N=C/c1ccc(O)cc1O	-	-	-	.	-	-
